# 14-3-3 Bad PPI: disrupts binding of bovine 14-3-3 zeta to phospho-Bad peptide; AID 781; P63103; hit rate 0.71% among 220,000; inhibition, % at 21.7 µM; TR-FRET 14-3-3zeta/Dy647-pBad peptide displacement, 1 h;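 active = inhibition above about 70%, limit read from the data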;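 note: 0% = full 14-3-3 plus peptide FRET controls and 100% = background without 14-3-3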
# Target sequence (P63103 whole entry, looked up): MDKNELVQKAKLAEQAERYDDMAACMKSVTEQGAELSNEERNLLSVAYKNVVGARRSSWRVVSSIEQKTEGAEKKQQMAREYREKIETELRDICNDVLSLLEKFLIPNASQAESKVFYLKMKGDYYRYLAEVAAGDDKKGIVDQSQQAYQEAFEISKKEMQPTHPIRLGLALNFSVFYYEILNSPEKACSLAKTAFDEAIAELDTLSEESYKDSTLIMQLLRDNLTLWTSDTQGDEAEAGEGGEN
# p-CIP stab down: lowers stability of the mouse p/CIP coactivator protein. Q05BA5. F442A p/CIP-EGFP cells, EGFP fluorescence, 16 h. decrease of EGFP signal, % at 10 µM. hit rate 0.01% among 290,000. AID 1984;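 active = EGFP signal decrease of at least 30% at 10 µM or well 3 SD below plate mean, unless failing retest; inactive = the rest, including hits failing retest or dose response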
# MsrA inh: bovine MsrA inhibition; hit rate 0.75% among 360,000; purified bovine MsrA, absorbance read-out; inhibition, % at 15.5 µM; AID 651718; in the data active = inhibition above about 4.5%;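 note: 0% = vehicle wells with enzyme and 100% = reference inhibitor wells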
# MsrA act: bovine methionine sulfoxide reductase A activation; purified bovine MsrA, absorbance read-out; activation, % at 10.6 µM; hit rate 0.3% among 360,000; AID 602163; in the data active = activation above about 7.5%;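 note: 0% = vehicle and 100% = reference activator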
# * hit, by the source's call; nt = no result given; + = active, no number; ! = repeats disagree; [ ] = remark or other dose. Sampled rows, rich in hits. Any-hit rate of the full collection: about 1.4%.
SMILES,14-3-3 Bad PPI,p-CIP stab down,MsrA inh,MsrA act
CCCCOCCCNC(=O)C[C@H]1C[C@@]2(C(=O)OC)C(=C[C@H](C(C)(C)C)O[C@@H]2C)N(CCC2=CCCCC2)C1=O,nt,nt,1,nt
CC(C)CCn1nnnc1C(c1ccc(F)cc1)N1CCN(C(=O)c2ccco2)CC1 (stereo not drawn),83*,-15,-2,-3
Cc1nn2c(COc3ccc(NC(=O)C(C)C)cc3)nnc2c2ccccc12,85*,8,0,-3
Cc1cc2c(nc1C)CCCN2Cc1ccc(Br)cc1,nt,nt,1,nt
Cc1ccc(NC(=O)CCC(=O)N/N=C/c2cccs2)cc1,86*,4,1,-4
COC(=O)c1sc(S(=O)(=O)NCCCN(C)C)c(C(=O)OC)c1C,7,3,0,0
O=C(O)c1ccc(S(=O)(=O)NN=Cc2c[nH]c3ccccc23)cc1,nt,nt,2,-16
O=S(=O)(Nc1ccc2cn[nH]c2c1)c1ccc(Cl)s1,85*,2,0,-3
CCCC(C)NCC(=O)Nc1ccccc1-c1ccccc1 (stereo not drawn),72*,-8,1,2
O=C(/C=C/c1ccc2c(c1)OCO2)Nc1c(C(=O)O)[nH]c2ccccc12,24,5,4.7*,-2
CC1CCC(C(C)C)C(OCC(O)CN2CCOCC2)C1 (stereo not drawn),15,-3,2,-11
CCNC(=S)N(CCCN(C)C)Cc1cc2cc3c(cc2[nH]c1=O)OCCO3,nt,10,1,-3
CCN(/N=C/c1ccc(Cl)cc1)c1cc(=O)n(C)c(=O)[nH]1,9,-18,3,-6
COc1cc(/C=C/C(=O)OC(C)C(=O)Nc2c(C)n(C)n(-c3ccccc3)c2=O)ccc1OCC#N (stereo not drawn),14,23,4.6*,-9
Cc1cc(C)n(-c2nc3ccccc3c(=O)n2OCc2ccc(Cl)cc2)n1,-5,-5,-1,-1
O=C(NCc1ccco1)c1cc2cc3ccc(Cl)cc3nc2o1,-2,-2,0,-3
Cc1ccc(N(CC(=O)N/N=C/c2cc(C)n(-c3ccccc3C)c2C)S(C)(=O)=O)cc1,-9,22*,0,1
CCN1CCN(CCCNC(=O)c2ccc(/C=C3/Sc4ccccc4N(Cc4ccccc4F)C3=O)cc2)CC1,81*,0,-1,-1
CN1CCCN(Cc2ccccc2C(F)(F)F)CC1,81*,0,0,-4
CCC(c1nnnn1Cc1ccc(F)cc1)N1CCN(C2CCCCC2)CC1 (stereo not drawn),48,-4,-1,-12
CC(O)(CS(=O)(=O)Cc1ccccc1)C(=O)Nc1cccc(C(F)(F)F)c1 (stereo not drawn),-12,1,0,10*
COc1ccccc1N1CCN(C(=O)c2ccc3noc(-c4ccccc4)c3c2)CC1,nt,nt,0,-1
CCN1/C(=C(\O)c2ccccc2)C(=O)c2ccccc2S1(=O)=O,1,-14,4.8*,-3
Cc1ccc2nc(SCC(=O)Nc3cccc(F)c3)nc(=O)n2c1,nt,nt,5.1*,-4
Cc1ccc(CN2CCN(CC3CC4C=CC3C4)CC2)cc1 (stereo not drawn),72*,-4,1,2
SMILES,14-3-3 Bad PPI,p-CIP stab down,MsrA inh,MsrA act
Cc1ccc(NC(=O)/C(=C\c2ccc3c(c2)OCO3)NC(=O)c2ccco2)cc1,7,-8,4.5*,-7
CC(/C=N/NC(=O)CN1CCN(Cc2ccc(Cl)cc2)CC1)=C\c1ccco1,-1,-5,3,-9
CCCC(c1nnnn1CCOC)N1CCN(C(=O)c2ccco2)CC1 (stereo not drawn),81*,-12,-1,-5
COc1ccc2c(c1)O[C@H](c1ccc3c(c1)OCO3)[C@@H](OC(=O)Nc1cc(OC)c(OC)c(OC)c1)C2=O,81*[fluorescence artefact?],-16,nt,nt
CCc1c(Cc2cccc(F)c2)ncn1CCc1ccccc1OC,nt,nt,0,nt
COC(=O)[C@]1(Cc2ccccc2)NC=C(C(=O)c2ccc(F)cc2)[C@@H]1c1ccccc1,nt,nt,2,nt
Cc1cccc2cc(C(c3nnnn3C(C)(C)C)N3CCN(C(=O)c4ccco4)CC3)c(=O)[nH]c12 (stereo not drawn),79*,4,2,-3
O=C(N/N=C1/C(=O)c2cccc3cccc1c23)c1ccc(Cl)cc1,85*[fluorescence artefact?],-5,1,-4
CCCCCc1ccc(OCCC[n+]2ccccc2)c(CCCCC)c1,5,-14,-2,1
CCCCNC(=O)C[C@H]1C[C@@]2(C(=O)OC)C(=C[C@H](COCc3ccccc3)O[C@@H]2C)N(Cc2ccc3c(c2)OCO3)C1=O,nt,nt,0,nt
O=C(NCc1cn(-c2ccccc2)nc1-c1ccccc1)c1cc([N+](=O)[O-])cc([N+](=O)[O-])c1,96*,-4,0,0
COC(=O)C1=C(C)N(Cc2ccccc2C(F)(F)F)C(=NCc2cc(OC)c(OC)c(OC)c2)NC1c1cccc(F)c1 (stereo not drawn),nt,nt,-3,nt
COc1ccc(/C=N/NC(=S)Nc2cccc(C(=O)O)c2)cc1,-10,-3,4,-6
OCC1(Cc2cccc(F)c2)CCN(Cc2ccc3cccc(F)c3n2)CC1,21,-2,0,-2
COc1ccc(C(C(=O)NCC2CCCO2)N(C(=O)CNC(=O)c2ccco2)c2cc(C)ccc2C)cc1OC (stereo not drawn),nt,-10,-1,0
COc1ccc(-c2ncccc2O)cc1,-1,-11,2,-1
COc1cc(/C=N/Nc2nc3ccccc3o2)cc(OC)c1O,-7,-4,4.6*,-13
COc1ccc2ccccc2c1CN1CCN(Cc2ccccc2)CC1,91*,1,1,-7
CCS(=O)(=O)N1Cc2ccccc2CC1C(=O)NCCc1ccccc1 (stereo not drawn),nt,-9,0,-1
Oc1cccc(Nc2ccccc2)c1,nt,nt,-1,-3
Cc1ccc(-n2nnnc2SCC#N)cc1,71*,-8,0,-9
CCNc1nc(CC)nc2c1oc1ccccc12,49,-8,-1,-3
COC(=O)c1c(-c2ccc(OC)cc2)c2c(c3c4cc(F)ccc4n(S(=O)(=O)c4ccc(C)cc4)c13)C(=O)N(C)C2,nt,nt,1,nt
O=C(CCN1C(=O)/C(=C\c2ccccc2)SC1=S)N1CCOCC1,nt,-20,0,0
COc1ccccc1CNC(=O)COc1ccccc1C(=O)c1cnn(-c2ccccc2)c1,nt,nt,1,-3
SMILES,14-3-3 Bad PPI,p-CIP stab down,MsrA inh,MsrA act
COCc1cc(Sc2cccc(Cl)c2Cl)nc(-c2ccccc2)n1,-2,-3,-1,23*
Cc1nc(N2CCN(c3ccccc3O)CC2)c2c(-c3ccccc3)csc2n1,nt,-6,0,-2
CC1CCN(Cc2nc(-c3ccccc3)no2)CC1,76*,nt,-1,-5
Cc1ccc(C2=NS(=O)(=O)N(C)C(C(=O)NCc3cccs3)=C2)cc1,nt,-6,4,-3
O=C(N[C@@H](Cc1cccnc1)C(=O)N1CCC[C@H]1C(=O)NC1CCCC1)c1ccc(Cl)c(Cl)c1,nt,nt,0,nt
CCOC(=O)N1CCN(c2ccc(C(C)=O)cc2F)CC1C (stereo not drawn),-5,-17,4.6*,-4
C[C@H](O)[C@@H]1C(=O)N2CCc3c([nH]c4cccc(-c5ccccc5)c34)[C@@H]2C[C@@H]1N(C)C(=O)C1CCCCC1,nt,nt,-1,nt
O=C(c1ccco1)N1CCN(C(c2ccccc2Cl)c2nnnn2Cc2ccco2)CC1 (stereo not drawn),79*,-1,0,-3
